# From the supplement of paper PMC8728848
# Only a selection was taken, and the strongest signals are over-represented in it overall.
# What was measured:
# Assay in all cases: glycan array binding signal (z-score within array); higher = stronger binding
# Conditions in all cases: glycan notation: IUPAC condensed, linker removed
# [1] = target: Fuc(a1-2)Gal(b1-4)GlcNAc(b1-3)Gal(b1-4)GlcNAc
# In short: (§1)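 The binding signal is a Z-score computed within each array. Data were drawn from 3228 arrays in the Consortium for Functional Glycomics database, restricted to those with a known protein sequence. Scores were averaged over arrays of the same protein sequence at different concentrations or buffers, and over linkers, and negative values can be taken as non-binding.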
# [2] = target: Fuc(a1-2)Gal(b1-4)GlcNAc(b1-6)GalNAc
# In short: as §1
# [3] = target: Fuc(a1-2)[GalNAc(a1-3)]Gal
# In short: as §1
# [4] = target: Fuc(a1-2)[GalNAc(a1-3)]Gal(b1-3)GalNAc(b1-3)Gal(a1-4)Gal(b1-4)Glc
# In short: as §1
# [5] = target: Fuc(a1-2)[GalNAc(a1-3)]Gal(b1-4)[Fuc(a1-3)]GlcNAc
# In short: as §1
# [6] = target: Fuc(a1-3)[Gal3S(b1-4)]GlcNAc6S
# In short: as §1
# [7] = target: Gal(a1-3)Gal(b1-4)GlcNAc(b1-6)GalNAc
# In short: as §1
# [8] = target: Gal(a1-3)[Gal(a1-4)]Gal(b1-4)GlcNAc
# In short: as §1
# [9] = target: Gal(b1-3)GlcNAc(a1-3)Gal(b1-4)GlcNAc
# In short: as §1
# [10] = target: Gal(b1-3)GlcNAc(b1-2)Man(a1-3)[Gal(b1-3)GlcNAc(b1-2)Man(a1-6)]Man(b1-4)GlcNAc(b1-4)GlcNAc
# In short: as §1
# [11] = target: Gal(b1-3)GlcNAc(b1-2)Man(a1-3)[GlcNAc(b1-4)][Gal(b1-3)GlcNAc(b1-2)Man(a1-6)]Man(b1-4)GlcNAc(b1-4)GlcNAc
# In short: as §1
# [12] = target: Gal(b1-3)[GlcNAc(b1-6)]GalNAc
# In short: as §1
# Gal(b1-4)GlcNAc(b1-2)Man = target: Gal(b1-4)GlcNAc(b1-2)Man
# In short: as §1
# [13] = target: Gal(b1-4)GlcNAc(b1-2)Man(a1-3)Man(b1-4)GlcNAc(b1-4)GlcNAc
# In short: as §1
# [14] = target: Gal(b1-4)GlcNAc(b1-2)Man(a1-3)[Man(a1-6)]Man(b1-4)GlcNAc(b1-4)GlcNAc
# In short: as §1
# [15] = target: Gal(b1-4)GlcNAc(b1-3)Gal(b1-4)GlcNAc(b1-2)[Gal(b1-4)GlcNAc(b1-3)Gal(b1-4)GlcNAc(b1-6)]Man(a1-6)[Gal(b1-4)GlcNAc(b1-3)Gal(b1-4)GlcNAc(b1-2)Man(a1-3)]Man(b1-4)GlcNAc(b1-4)GlcNAc
# In short: as §1
# [16] = target: Gal(b1-4)GlcNAc(b1-3)Gal(b1-4)GlcNAc(b1-3)Gal(b1-4)GlcNAc(b1-3)Gal(b1-4)GlcNAc(b1-3)Gal(b1-4)GlcNAc(b1-2)Man(a1-3)[Gal(b1-4)GlcNAc(b1-3)Gal(b1-4)GlcNAc(b1-3)Gal(b1-4)GlcNAc(b1-3)Gal(b1-4)GlcNAc(b1-3)Gal(b1-4)GlcNAc(b1-2)Man(a1-6)]Man(b1-4)GlcNAc(b1-4)GlcNAc
# In short: as §1
# [17] = target: Gal(b1-4)GlcNAc(b1-3)Gal(b1-4)GlcNAc(b1-3)Gal(b1-4)GlcNAc(b1-3)Gal(b1-4)GlcNAc(b1-3)Gal(b1-4)GlcNAc(b1-2)[Gal(b1-4)GlcNAc(b1-3)Gal(b1-4)GlcNAc(b1-3)Gal(b1-4)GlcNAc(b1-3)Gal(b1-4)GlcNAc(b1-3)Gal(b1-4)GlcNAc(b1-6)]Man(a1-6)[Gal(b1-4)GlcNAc(b1-3)Gal(b1-4)GlcNAc(b1-3)Gal(b1-4)GlcNAc(b1-3)Gal(b1-4)GlcNAc(b1-3)Gal(b1-4)GlcNAc(b1-2)Man(a1-3)]Man(b1-4)GlcNAc(b1-4)[Fuc(a1-6)]GlcNAc
# In short: as §1
# [18] = target: Gal(b1-4)GlcNAc(b1-6)GalNAc
# In short: as §1
# Gal3S(b1-4)Glc = target: Gal3S(b1-4)Glc
# In short: as §1
# Gal3S6S(b1-4)GlcNAc = target: Gal3S6S(b1-4)GlcNAc
# In short: as §1
# Gal6S(b1-4)GlcNAc6S = target: Gal6S(b1-4)GlcNAc6S
# In short: as §1
# GalNAc(a1-3)GalNAc = target: GalNAc(a1-3)GalNAc
# In short: as §1
# Glc(a1-6)Glc(a1-6)Glc = target: Glc(a1-6)Glc(a1-6)Glc
# In short: as §1
# [19] = target: GlcNAc(b1-2)Gal(b1-3)GalNAc
# In short: as §1
# [20] = target: GlcNAc(b1-2)Man(a1-3)[GlcNAc(b1-2)Man(a1-6)]Man(b1-4)GlcNAc(b1-4)[Fuc(a1-6)]GlcNAc
# In short: as §1
# [21] = target: GlcNAc(b1-2)[GlcNAc(b1-4)]Man(a1-3)[GlcNAc(b1-4)][GlcNAc(b1-2)Man(a1-6)]Man(b1-4)GlcNAc(b1-4)GlcNAc
# In short: as §1
# [22] = target: GlcNAc(b1-3)Gal(b1-4)GlcNAc(b1-2)[GlcNAc(b1-3)Gal(b1-4)GlcNAc(b1-6)]Man(a1-6)[GlcNAc(b1-3)Gal(b1-4)GlcNAc(b1-2)Man(a1-3)]Man(b1-4)GlcNAc(b1-4)GlcNAc
# In short: as §1
# [23] = target: GlcNAc(b1-3)Gal(b1-4)GlcNAc(b1-3)Gal(b1-4)GlcNAc(b1-2)[GlcNAc(b1-3)Gal(b1-4)GlcNAc(b1-3)Gal(b1-4)GlcNAc(b1-6)]Man(a1-6)[GlcNAc(b1-3)Gal(b1-4)GlcNAc(b1-3)Gal(b1-4)GlcNAc(b1-2)Man(a1-3)]Man(b1-4)GlcNAc(b1-4)[Fuc(a1-6)]GlcNAc
# In short: as §1
# [24] = target: GlcNAc(b1-3)Gal(b1-4)GlcNAc(b1-6)[Gal(b1-3)]GalNAc
# In short: as §1
# [25] = target: GlcNAc(b1-4)GlcNAc(b1-4)GlcNAc
# In short: as §1
# [26] = target: Man(a1-2)Man(a1-3)[Man(a1-2)Man(a1-6)]Man(a1-6)[Man(a1-2)Man(a1-2)Man(a1-3)]Man(b1-4)GlcNAc(b1-4)GlcNAc
# In short: as §1
# Man(a1-6)Man = target: Man(a1-6)Man
# In short: as §1
# [27] = target: Neu5Ac(a2-3)Gal(b1-3)]Neu5Ac(a2-3)Gal(b1-4)]GlcNAc
# In short: as §1
# [28] = target: Neu5Ac(a2-3)Gal(b1-4)GlcNAc(b1-2)Man
# In short: as §1
# [29] = target: Neu5Ac(a2-3)Gal(b1-4)GlcNAc(b1-3)Gal(b1-4)GlcNAc(b1-6)[Gal(b1-3)]GalNAc
# In short: as §1
# [30] = target: Neu5Ac(a2-3)Gal(b1-4)GlcNAc(b1-6)GalNAc
# In short: as §1
# [31] = target: Neu5Ac(a2-3)Gal(b1-4)GlcNAc(b1-6)[Gal(b1-3)]GalNAc
# In short: as §1
# [32] = target: Neu5Ac(a2-3)Gal(b1-4)GlcNAc6S
# In short: as §1
# [33] = target: Neu5Ac(a2-3)Gal(b1-4)[Fuc(a1-3)]GlcNAc(b1-3)Gal(b1-4)GlcNAc
# In short: as §1
# [34] = target: Neu5Ac(a2-3)Gal(b1-4)[Fuc(a1-3)]GlcNAc6S
# In short: as §1
# Neu5Ac(a2-3)GalNAc = target: Neu5Ac(a2-3)GalNAc
# In short: as §1
# [35] = target: Neu5Ac(a2-3)GalNAc(b1-4)GlcNAc
# In short: as §1
# [36] = target: Neu5Ac(a2-6)Gal(b1-4)GlcNAc(b1-2)Man(a1-3)Man(b1-4)GlcNAc(b1-4)GlcNAc
# In short: as §1
# [37] = target: Neu5Ac(a2-6)Gal(b1-4)GlcNAc(b1-3)Gal(b1-3)GlcNAc
# In short: as §1
# [38] = target: Neu5Ac(a2-6)Gal(b1-4)GlcNAc(b1-3)Gal(b1-4)[Fuc(a1-3)]GlcNAc(b1-3)Gal(b1-4)[Fuc(a1-3)]GlcNAc
# In short: as §1
# [39] = target: Neu5Ac(a2-6)Gal(b1-4)GlcNAc(b1-3)[Neu5Ac(a2-6)Gal(b1-4)GlcNAc(b1-6)]GalNAc
# In short: as §1
# [40] = target: Neu5Ac(a2-6)Gal(b1-4)GlcNAc(b1-6)[Gal(b1-3)GlcNAc(b1-3)]Gal(b1-4)Glc
# In short: as §1
# [41] = target: Neu5Ac(a2-8)Neu5Ac(a2-8)Neu5Ac
# In short: as §1
# Neu5Ac(b2-6)GalNAc = target: Neu5Ac(b2-6)GalNAc
# In short: as §1
# [42] = target: Neu5Gc(a2-3)Gal(b1-4)GlcNAc(b1-3)Gal(b1-4)GlcNAc(b1-2)Man(a1-3)[Neu5Gc(a2-3)Gal(b1-4)GlcNAc(b1-3)Gal(b1-4)GlcNAc(b1-2)Man(a1-6)]Man(b1-4)GlcNAc(b1-4)GlcNAc
# In short: as §1
# [43] = target: Neu5Gc(b2-6)Gal(b1-4)GlcNAc
# In short: as §1
binder,measurement,setting,value
EULS2 M4 (Oryza sativa) (protein) MVYCRANPNYAMTARNGAVVLAPANPKDEYQHWIKDMRWSTSIKDEEGYPAFALVNKATGQAIKHSLGQSHPVRLVPYNPEVMDESVLWTESRDVGNGFRCIRMVNNIYLNFDAFHGDKYHGGVRDGTDIVLWKWCEGDSLRWKIQPYYILEQKLISEEDLNSAVDHHHHHH,glycan array binding signal (z-score),[1],-0.01
same,glycan array binding signal (z-score),[2],-0.469
same,glycan array binding signal (z-score),[3],-0.348
same,glycan array binding signal (z-score),[4],-0.473
same,glycan array binding signal (z-score),[5],-0.416
same,glycan array binding signal (z-score),[6],-0.356
same,glycan array binding signal (z-score),[7],0.31
same,glycan array binding signal (z-score),[8],7
same,glycan array binding signal (z-score),[9],-0.21
same,glycan array binding signal (z-score),[10],-0.259
same,glycan array binding signal (z-score),[11],4.91
same,glycan array binding signal (z-score),[12],-0.511
same,glycan array binding signal (z-score),Gal(b1-4)GlcNAc(b1-2)Man,-0.202
same,glycan array binding signal (z-score),[13],2.57
same,glycan array binding signal (z-score),[14],7.18
same,glycan array binding signal (z-score),[15],6.97
same,glycan array binding signal (z-score),[16],-0.273
same,glycan array binding signal (z-score),[17],4.92
same,glycan array binding signal (z-score),[18],-0.124
same,glycan array binding signal (z-score),Gal3S(b1-4)Glc,0.203
same,glycan array binding signal (z-score),Gal3S6S(b1-4)GlcNAc,-0.485
same,glycan array binding signal (z-score),Gal6S(b1-4)GlcNAc6S,-0.349
same,glycan array binding signal (z-score),GalNAc(a1-3)GalNAc,-0.218
same,glycan array binding signal (z-score),Glc(a1-6)Glc(a1-6)Glc,0.287
same,glycan array binding signal (z-score),[19],-0.527
same,glycan array binding signal (z-score),[20],-0.215
same,glycan array binding signal (z-score),[21],-0.288
same,glycan array binding signal (z-score),[22],0.417
same,glycan array binding signal (z-score),[23],-0.364
same,glycan array binding signal (z-score),[24],-0.431
same,glycan array binding signal (z-score),[25],-0.101
same,glycan array binding signal (z-score),[26],-0.4
same,glycan array binding signal (z-score),Man(a1-6)Man,0.713
same,glycan array binding signal (z-score),[27],-0.232
same,glycan array binding signal (z-score),[28],7.63
same,glycan array binding signal (z-score),[29],-0.233
same,glycan array binding signal (z-score),[30],-0.226
same,glycan array binding signal (z-score),[31],-1.27
same,glycan array binding signal (z-score),[32],4.39
same,glycan array binding signal (z-score),[33],0.35
same,glycan array binding signal (z-score),[34],-0.364
same,glycan array binding signal (z-score),Neu5Ac(a2-3)GalNAc,0.083
same,glycan array binding signal (z-score),[35],0.042
same,glycan array binding signal (z-score),[36],-0.572
same,glycan array binding signal (z-score),[37],2.81
same,glycan array binding signal (z-score),[38],4.01
same,glycan array binding signal (z-score),[39],7.46
same,glycan array binding signal (z-score),[40],-0.428
same,glycan array binding signal (z-score),[41],-0.325
same,glycan array binding signal (z-score),Neu5Ac(b2-6)GalNAc,0.656
same,glycan array binding signal (z-score),[42],-0.344
same,glycan array binding signal (z-score),[43],-0.504
